± gives the standard deviation of the averaged measurements.
Test system: WHIM30 (cells of a triple-negative basal-like breast cancer xenograft)
Experiment: cell viability (% of vehicle); higher = less cytotoxic
Conditions: 10 µM; 72 h
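Also: PDX cells carrying CMV promoter-driven luciferase, viability read as total photon flux per second by IVIS imaging following D-luciferin, vehicle control 0.1% DMSO.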

`CCCNC(C)C(=O)Nc1ccccc1C.Cl` (configuration not stated) [Prilocaine hydrochloride] and `CCOc1ccc2ccccc2c1C(=O)NC1C(=O)N2C1SC(C)(C)C2C(=O)[O-].O.[Na+]` (configuration not stated) [Nafcillin Sodium] are within error of each other in cell viability: 135 ± 5 for the first, 140 ± 11 for the second.

Going from `CN(C)CCC=C1c2ccccc2CCc2ccccc21.Cl` [Amitriptyline HCl] to `CN1CCC(=C2c3ccccc3CC(=O)c3sccc32)CC1.O=C(O)C=CC(=O)O` [Ketotifen Fumarate], the cell viability rises from 114 ± 2.5 to 154 ± 5.5.

First: Nc1ccc(S(=O)(=O)c2ccc(N)cc2)cc1 [Dapsone]
Second: FC(F)(F)c1ccc(C=Cc2nc(COc3ccc(CCCCn4ccnn4)cc3)co2)cc1 [Mubritinib (TAK 165)]
The cell viability of the first is higher: 117 ± 10 for the first, 63.1 ± 6.1 for the second.

Compound `Nc1nc(=O)c2ncn(COC(CO)CO)c2[nH]1` [Ganciclovir] has a cell viability of 142.4 ± 1.3.
